In PubChem BioAssay (EPA / NIEHS):
Inconclusive results are not listed. The source made the active and inactive calls. Rule for the calls, unless noted: active = hit-call score of the fitted dose curve at least 0.9, where 1 is the maximum; inactive = score below 0.9.

Columns and labels:
[1] = CCTE_Mundy_HCI_Cortical_Synap_Neur_Matur_NeuriteSpotCountPerNeuron: CCTE's Synaptogenesis and Neurite Maturation Assay in rat cortical cells for Neurite Spot Count per Neuron Count, Mundy Lab (AID 2284215)
Method in brief: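 Rat cortical primary cultures; AraC DIV 5 to arrest glia; dosing + media change DIV 7; fixed DIV 12. Anti-MAP2/anti-synaptophysin, Hoechst nuclei; HCI puncta count per neuron, positive fitting direction vs DMSO.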

[2] = CCTE_Mundy_HCI_Cortical_Synap_Neur_Matur_NeuriteCount: CCTE's Synaptogenesis and Neurite Maturation Assay in rat cortical cells for Neurite Count, Mundy Lab (AID 2284222);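 note: exposure from day 7 to day 12 in vitro with readout at day 12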
Method in brief: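 In this multiplexed morphology readout, rat primary cortical neurons are fixed at DIV 12 following dosing at DIV 7 and stained for MAP2, synaptophysin and nuclei. High-content image analysis yields neurite count.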

[3] = CCTE_Mundy_HCI_Cortical_Synap_Neur_Matur_CellBodySpotCount: CCTE's Synaptogenesis and Neurite Maturation Assay in rat cortical cells for Cell Body Spot Count, Mundy Lab (AID 2284223)
Method in brief: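 Rat cortical neurons; AraC @ DIV 5; dose + media change DIV 7; fix DIV 12; anti-MAP2/anti-synaptophysin IF, Hoechst; HCI count of soma synaptophysin puncta/neuron; DMSO = negative control.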

[4] = UKN2_HCS_IMR90_cell_viability: Viability Assessment in the University of Konstanz (UKN) Leist Lab Neural Crest Cell Migration Assay in human induced IMR90 Pluripotent Stem Cells (UKN2) (AID 2284233);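 note: cells exposed to compound for 24 h after a 24 h migration phase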
Method in brief: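 After calcein-AM/Hoechst staining, viability is quantified by high-content fluorescence imaging, relative to DMSO, in iPSC (IMR90)-derived neural crest cells. Exposure lasts 24 h, starting after a 24 h migration period on PLO/laminin/fibronectin coating.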

[5] = CCTE_Mundy_HCI_Cortical_NOG_NeuronCount: CCTE's Neurite Outgrowth Assay in rat cortical cells for Neuron Count, Mundy Lab (AID 2284236; active = hit-call score of the fitted dose curve at least 0.9, where 1 is the maximum;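 note: neurons counted by imaging betaIII-tubulin and Hoechst stained cortical cells; cells exposed to compound for about 48 hours before fixation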)
Method in brief: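 Read-out: neuron number by high-content imaging of betaIII-tubulin (Alexa Fluor-488) and Hoechst-labelled rat primary cortical cells.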

[6] = CCTE_Mundy_HCI_Cortical_NOG_BPCount: CCTE's Neurite Outgrowth Assay in rat cortical cells for Branch Point Count, Mundy Lab (AID 2284237)
Method in brief: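 Measured 50.33 h after dosing, this morphology endpoint uses rat primary cortical cultures labelled for betaIII-tubulin. Branch points are quantified by high-content imaging, with DMSO as negative control and baseline.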

[7] = CCTE_Mundy_HCI_hNP1_Casp3_7: CCTE's Caspase-Glo 3/7 Assay in human neuroprogenitor cells for Apoptosis, Mundy Lab (AID 2284240)
Method in brief: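 Apoptosis is scored by activated caspase-3/7 luminescence in WA09-derived neural progenitor cells, measured 26.5 h after chemical dosing. Values represent gain of signal relative to DMSO vehicle.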

[8] = CCTE_Mundy_HCI_hNP1_CellTiter: CCTE's Cell Titer-Glo 2 Assay in human neuroprogenitor cells for Viability, Mundy Lab (AID 2284241; active = hit-call score of the fitted dose curve at least 0.9, where 1 is the maximum)
Method in brief: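 Human neural progenitor cells (hNP1, WA09-derived) were plated on poly-L-ornithine/laminin and grown 40 to 44 hours at 37 °C, 5% CO2 before chemical addition. Twenty-four hours later, ATP was measured by CellTiter-Glo luminescence; loss of signal versus DMSO indicates reduced viability.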

[9] = CCTE_Mundy_HCI_Cortical_Synap_Neur_Matur_NeuronCount: CCTE's Synaptogenesis and Neurite Maturation Assay in rat cortical cells for Neuron Count, Mundy Lab (AID 2284242; active = hit-call score of the fitted dose curve at least 0.9, where 1 is the maximum)
Method in brief: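 Measured at DIV 12: fluorescently labelled neurons (Hoechst nuclei, MAP2) in rat primary cortical cultures, counted by high-content imaging. AraC suppressed glia from DIV 5; DMSO served as negative control.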

[10] = IUF_NPC2c_oligodendrocyte_migration_120hr: Leibniz Research Institute for Environmental Medicine (IUF) 120-hour Neural Progenitor Cell Migration Assay for Oligodendrocyte Migration (NPC2c) (AID 2284297)
Method in brief: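 Read-out is the mean distance of O4-positive oligodendrocytes from the sphere core edge at 120 h, normalized to radial glia migration and fitted in the gain direction against DMSO. Spheres of primary human neural progenitors differentiated on laminin under continuous compound exposure.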

[11] = IUF_NPC2a_radial_glia_migration_72hr: Leibniz Research Institute for Environmental Medicine (IUF) 72-hour Neural Progenitor Cell Migration Assay for Radial Glia Migration (NPC2a) (AID 2284299)
Method in brief: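 Spheres of human primary neural progenitors migrate on poly-D-lysine/laminin under compound exposure at 37C, 5% CO2. The 72 h radial glia migration distance comes from brightfield images, measured manually.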

[12] = IUF_NPC2b_neuronal_migration_120hr: Leibniz Research Institute for Environmental Medicine (IUF) 120-hour Neural Progenitor Cell Migration Assay for Neuron Migration (NPC2b) (AID 2284300)
Method in brief: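 Read-out is mean distance from sphere edge to each TUBB3-positive neuron at 120 h, expressed relative to radial glia migration distance and to DMSO baseline. Single 0.3 mm human NPC spheres differentiated on laminin under continuous compound exposure.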

[13] = IUF_NPC3_neuronal_differentiation_120hr: Leibniz Research Institute for Environmental Medicine (IUF) 120-hour Neuronal Differentiation Assay (NPC3) (AID 2284301)
Method in brief: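 Value is percent TUBB3-positive neurons among Hoechst-stained nuclei in the migration area, scored by trained CNN after 120 h differentiation. Primary hNPC spheres on poly-D-lysine/laminin, N2 medium, continuous dosing from day 0, half-refeed day 3; DMSO reference.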

[14] = IUF_NPC4_neurite_area_120hr: Leibniz Research Institute for Environmental Medicine (IUF) 120-hour Neuronal Morphology Assay for Neurite Area (NPC4) (AID 2284305; active = hit-call score of the fitted dose curve at least 0.9, where 1 is the maximum)
Method in brief: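 Neurite area (pixels, nuclei excluded) of TUBB3-positive neurons from hNPC spheres differentiating 5 days under continuous exposure at 37 C, 5% CO2. High-content imaging; loss of signal versus DMSO control across 7 concentrations.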

[15] = IUF_NPC2-5_cytotoxicity_72hr: Cytotoxicity Assessment at 72 hours in the Leibniz Research Institute for Environmental Medicine (IUF) Neural Progenitor Cell Migration and Differentiation Assay for Cytotoxicity (NPC2-5) (AID 2284306; active = hit-call score of the fitted dose curve at least 0.9, where 1 is the maximum;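 note: LDH release into supernatant measured by resorufin fluorescence marking membrane damage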)
Method in brief: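 Membrane-integrity cytotoxicity at 72 h, read as LDH-driven resorufin fluorescence in supernatant. hNPC spheres from fetal cortex differentiate on coated plates in N2 medium, 37C, 5% CO2; seven serial compound concentrations plus solvent control (DMSO ≤0.1%).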

[16] = IUF_NPC2-5_cytotoxicity_120hr: Cytotoxicity Assessment at 120 hours in the Leibniz Research Institute for Environmental Medicine (IUF) Neural Progenitor Cell Migration and Differentiation Assay (NPC2-5) (AID 2284307; active = hit-call score of the fitted dose curve at least 0.9, where 1 is the maximum)
Method in brief: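 Sphere plating starts differentiation and exposure together at day 0. Compound solution is half-replaced on day 3. At 120 h, medium supernatant is taken for an LDH membrane-integrity read based on resazurin reduction to resorufin fluorescence.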

[17] = IUF_NPC2-5_cell_number_120hr: Cell Number Assessment at 120 hours in the Leibniz Research Institute for Environmental Medicine (IUF) Neural Progenitor Cell Migration and Differentiation Assay (NPC2-5) (AID 2284308);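 note: count of Hoechst-stained nuclei in migration zone around plated human neural progenitor spheres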
Method in brief: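 hNPC spheres, one per well, PDL/laminin, N2 medium, 37C, 5% CO2. Dosing day 0 → half-medium change with fresh compound day 3 → fix 120 h. Readout: Hoechst+ nuclei count, migration area; 7 concentrations plus solvent control.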

[18] = IUF_NPC2-5_viability_120hr: Viability Assessment at 120 hours in the Leibniz Research Institute for Environmental Medicine (IUF) Neural Progenitor Cell Migration and Differentiation Assay (NPC2-5) (AID 2284312)
Method in brief: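 Alamar blue resorufin fluorescence read after 5 days of differentiation, with compound present from day 0 and replenished at day 3. Primary hNPC spheres on laminin-coated plates, 37C; seven concentrations plus solvent control, fitted against DMSO.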

[19] = IUF_NPC1_cytotoxicity_72hr: Cytotoxicity Assessment at 72 hours in the Leibniz Research Institute for Environmental Medicine (IUF) Neural Progenitor Cell Proliferation Assay (NPC1) (AID 2284332; active = hit-call score of the fitted dose curve at least 0.9, where 1 is the maximum;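 note: rising LDH signal means more cytotoxicity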)
Method in brief: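 Readout is fluorescence from LDH-dependent resazurin conversion, sampled from culture medium after compound contact lasting 72 h. Each well holds one 0.25-0.35 mm human progenitor sphere kept at 37C, 5% CO2 with EGF and FGF.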

[20] = CCTE_Mundy_HCI_iCellGluta_NOG_NeuronCount: CCTE's Neurite Outgrowth Assay in iCellGluta cells for Neuron Count, Mundy Lab (AID 2284340; active = hit-call score of the fitted dose curve at least 0.9, where 1 is the maximum;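 note: cells fixed about 48 h after compound addition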)
Method in brief: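 Neuron count read by automated high-content imaging of Hoechst 33342 and betaIII-tubulin/Alexa Fluor-488 labelling in human iPSC glutamatergic neurons. Activity fitted relative to DMSO.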

[21] = CCTE_Mundy_HCI_iCellGluta_NOG_NeuriteCount: CCTE's Neurite Outgrowth Assay in iCellGluta cells for Neurite Count, Mundy Lab (AID 2284342; active = hit-call score of the fitted dose curve at least 0.9, where 1 is the maximum;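 note: chemical exposure about 48 hours starting 2 hours after plating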)

Measured: outcome

Cc1[nH]n(C)c(=O)c1C(=O)c1ccc(C(F)(F)F)cc1S(C)(=O)=O
inactive: all assays above
